Screens (PubChem BioAssay)
Sm TGR inh = blocks Schistosoma mansoni thioredoxin glutathione reductase; purified TGR, DTNB reduction, TNB absorbance 405 nm; Potency, µM (top dose mostly 114 µM), inactives show at the top dose activity change, negative = inhibition, hits mostly inhibitors; 360,000 compounds, 3% hits; AID 485364; also: potency is read from the fitted curve at half-maximal effect; nearly all actives have a fitted effect of over 60% in size
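Kinetic colorimetric format: TGR-catalysed, NADPH-driven DTNB reduction monitored via TNB absorbance. Enzyme dispensed at 20 nM; compound exposure 15 min at room temperature before reaction start.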
HCMV inh = blocks human cytomegalovirus replication | HFF cells, HCMV-luciferase reporter, 72 h; active compounds read low | activity change, negative = inhibition, % at 57.5 µM | 410,000 compounds, 4.5% hits | AID 1259415; in the data active = activity change below about -60%; inconclusive = no clear call, values can overlap the other calls; inactive = above about -39%
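Two compound doses tested in HFFs infected with HCMV-luciferase, MOI 1 PFU/cell, 72 h at 37C. Lysate luminescence read with OneGlo; data normalized against buffer-only and 10uM Salinomycin inhibitor controls.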
Pf growth 96h = P. falciparum growth inhibition at 96 hours; P. falciparum luciferase reporter growth, 96 h; Potency, µM (series often up to 28.7 µM), for inactives: at the highest dose activity change, negative = inhibition, most hits filed as inhibitors; 320,000 compounds, 6.9% hits; AID 504834; also: potency is read from the fitted curve at half-maximal effect
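Infected RBCs, 2% Hct / 0.05% parasitemia final; luciferase-reporter P. falciparum; cpd 96 h, 37 C, 5% CO2; luciferase detection reagent; luminescence.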
Pf growth 48h = inhibits P. falciparum growth in the first generation, 48 h | Potency, µM (series often up to 28.7 µM), for the others: at the top dose activity change, negative = inhibition, most hits filed as inhibitors | P. falciparum luciferase growth in erythrocytes, 48 h | 310,000 compounds, 5.9% hits; also: potency is read from the fitted curve at half-maximal effect
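Parasite viability was followed by luminescence of a genomically integrated firefly luciferase. Cultures held 0.1% parasitemia at 2% hematocrit (final), incubated under 5% CO2 at 37 C.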
Giardia FBPA inh = blocks Giardia fructose-bisphosphate aldolase activity; purified Giardia FBPA; 290,000 compounds, 0.71% hits; A8B2U2; AID 2451; Potency, µM (titrated, usually from 59.6 µM), without a hit: top-dose activity, negative = inhibition, usual class: inhibitors; also: potency is read from the fitted curve at half-maximal effect; nearly all actives have a fitted effect of over 55% in size
Target sequence (A8B2U2 whole entry, looked up): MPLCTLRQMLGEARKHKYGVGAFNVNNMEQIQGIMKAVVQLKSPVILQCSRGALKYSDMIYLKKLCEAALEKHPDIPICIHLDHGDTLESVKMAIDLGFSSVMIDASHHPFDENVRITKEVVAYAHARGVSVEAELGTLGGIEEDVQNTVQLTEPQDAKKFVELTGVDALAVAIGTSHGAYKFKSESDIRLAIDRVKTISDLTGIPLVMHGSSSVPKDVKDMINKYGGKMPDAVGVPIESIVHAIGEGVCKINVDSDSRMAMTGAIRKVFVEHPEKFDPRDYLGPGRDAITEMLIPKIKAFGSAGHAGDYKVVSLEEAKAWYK
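Giardia FBPA (40 nM reagent) was preincubated 10 min at RT with compound (up to 57.5 uM final), then substrate plus GAPDH/TPI/NAD/arsenate coupling system with diaphorase/resazurin was added; resorufin fluorescence (525/598 nm) was read after 20 min.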
The depositor's hits bear a star; i = inactive; ? = inconclusive; · = no result shown; [ ] = another dose, or the depositor's remark. Rows were chosen to be rich in hits. Some 14% of all compounds tested hit in one or more screens of this group. Unless noted, calls follow the shape of the dose curve; as a rule, active = well fitted curve in the direction sought with a large enough effect; inconclusive = small, poorly fitted or top-dose-only effect, or another doubt; inactive = no such curve, though single readings can be large; an effect the other way counts as inactive or inconclusive. % is scaled to controls: 0 for no effect and ±100 for the full control effect.

SMILES	Sm TGR inh	HCMV inh	Pf growth 96h	Pf growth 48h	Giardia FBPA inh
Cn1c(O)c(/C=N/Nc2ccccc2)c(=O)n(C)c1=O	-30%	-23	11%	-14%	-22%
COc1ccc(CCNC(=O)C2CCN(C(=O)c3ccc(Br)cc3)CC2)cc1	0%	-19	?	?	-1%
COc1ccccc1C(=O)N(Cc1sccc1C)C1CCS(=O)(=O)C1 (centres undefined)	6%	-13	2.1µM*	2%	-2%
CCN1CCN(S(=O)(=O)c2ccc(Cl)c(C(=O)NC(C)(C)C)c2)CC1	0%	-36	12%	-1%	2%
CCn1c(=O)c(C(=O)NCCN2CCCCC2)c(O)c2ccccc21	18%	61	0%	8.3µM*	10%
COc1ccccc1CNC(=O)c1cc(-c2ccccc2)nn1CC1CC(c2cccnc2)=NO1 (centres undefined)	·	3	·	·	·
O=C(c1ccco1)N1CCN(Cc2cn[nH]c2-c2ccc(F)cc2F)CC1	-17%	?	-8%	-8%	4%
CSc1cccc(NC(=S)N2CCCN(Cc3cccc(Cl)c3)C2)c1	-9%	5	40%	10µM*	-7%
C[C@H](CO)N1C[C@H](C)[C@@H](CN(C)S(=O)(=O)c2ccc(-n3cccn3)cc2)OCc2cn(nn2)CCCC1=O	·	-4	·	·	·
CC(=O)c1ccc(NC(=O)C(C)Sc2nnc(-c3ccncc3)n2C2CC2)cc1 (centres undefined)	·	-64*	·	·	·
CCOC(=O)O[C@@H](C)OC(=O)[C@@H]1N2C(=O)[C@@H](NC(=O)[C@@H](N)c3ccccc3)[C@H]2SC1(C)C	·	·	7%[12.8 µM]	-2%[12.8 µM]	-1%[21.7 µM]
CC(C)CO/N=C1/[C@H]2O[C@@H]2[C@@H](O)[C@H]2[C@H]1CCn1c(=O)n(-c3ccccc3)c(=O)n12	·	·	·	·	6%[12.9 µM]
CCn1nc(C)c(/C=N/NC(=S)Nc2ccc(Cl)cc2Cl)c1C	0%	-103*	?	-16%	-4%
CC1CN=C(c2ccc(Cl)cc2)c2c3ccccc3nn21 (centres undefined)	·	26	·	·	·
CCc1nnc(NC(=O)CSc2nnc3nc(C)cc(C)n23)s1	1%	10	2.1µM*	-10%	·
CS(=O)(=O)Nc1nc2n(n1)C(c1ccccc1)C=C(c1ccc(Br)cc1)N2 (centres undefined)	22µM*	·	-3%	-7%	-6%
COc1cccc(NC2=CC(c3ccc(C(C)C)cc3)N(c3cccc(OC)c3)C2=O)c1 (centres undefined)	-14%	76	·	·	·
CSCC[C@H](NC(=O)[C@H](CC(C)C)NC(=O)[C@H](Cc1c[nH]c2ccccc12)NC(=O)[C@H](CCC(N)=O)NC(=O)[C@@H](NC(=O)[C@H](Cc1ccccc1)NC(=O)[C@H](CC(=O)O)NC(=O)[C@H](CCC(N)=O)NC(=O)[C@H](C)NC(=O)[C@H](CCCNC(=N)N)NC(=O)[C@H](CCCNC(=N)N)NC(=O)[C@H](CO)NC(=O)[C@H](CC(=O)O)NC(=O)[C@H](CC(C)C)NC(=O)[C@H](Cc1ccc(O)cc1)NC(=O)[C@H](CCCCN)NC(=O)[C@H](CO)NC(=O)[C@H](Cc1ccc(O)cc1)NC(=O)[C@H](CC(=O)O)NC(=O)[C@H](CO)NC(=O)[C@@H](NC(=O)[C@H](Cc1ccccc1)NC(=O)[C@@H](NC(=O)CNC(=O)[C@H](CCC(N)=O)NC(=O)[C@H](CO)NC(=O)[C@@H](N)Cc1cnc[nH]1)[C@@H](C)O)[C@@H](C)O)C(C)C)C(=O)N[C@@H](CC(N)=O)C(=O)N[C@H](C(=O)O)[C@@H](C)O	·	·	·	·	1%
CCOc1cc(CNc2ccc(O)cc2)ccc1OCc1ccc(Cl)cc1	45µM*	-21	·	·	·
CC1(C)OC(=O)C(=NNc2ccc(C(=O)O)cc2)C(=O)O1	-2%	-90*	7%	26%	-4%
Cc1ccc(C)c(OCC(=O)Nc2cc(NC(=O)COc3cc(C)ccc3C)cc(C(=O)O)c2)c1	0%	-13	8.3µM*	15%	17%
S=C(NCc1ccco1)Nc1ccccc1Cl	7.9µM*	10	38%	43%	-1%
OCCCn1c(CCNc2nc(-c3ccc(Cl)cc3)cs2)nc2cc(C(F)(F)F)ccc21	·	-63*	·	·	·
NC(=O)[C@H](Cc1cc2ccccc2s1)NC(=O)[C@@H]1CC2(CC(c3cccc(NC(=O)[C@@H]4CCC(=O)N4)c3)=NO2)CN1C(=O)/C=C/Sc1ccccc1 (some centres undefined)	-20%	6	?	13µM*	-23%
CCOc1ccc(NC(=O)CSc2nnc(Cn3cnc4ccccc43)n2C)cc1	-8%	32	2.3µM*	-21%	-1%
SMILES	Sm TGR inh	HCMV inh	Pf growth 96h	Pf growth 48h	Giardia FBPA inh
CC(C)[C@@H](C)/C=C/[C@@H](C)[C@H]1CC[C@@H]2[C@]1(C)CCC1[C@]23C=C[C@]2(C[C@@H](O)CC[C@]12C)N(c1cnccn1)O3 (some centres undefined)	·	-20	·	·	·
CN1C(=O)/C(=C\c2ccc(N3CCCCC3)o2)C(=O)NC1=S	?	9	19%	9%	-4%
COc1ccc(N(C)S(=O)(=O)c2cccc(C(=O)NC3CCCCCC3)c2)cc1	-6%	-7	?	?	-6%
O=C(Nc1sc2c(c1C(=O)NCc1ccccc1)CCCC2)c1cc(=O)c2cc(Cl)ccc2o1	0%	-26	·	·	·
CCCCCCCc1cc2ccccc2c(=O)o1	·	·	·	·	-1%
O=C(COc1coc(CN2CCN(c3ccccc3F)CC2)cc1=O)Nc1ccccc1	-3%	5	30%	15%	·
O=C(NCC1CCCO1)C(c1cccs1)N(Cc1ccccc1)C(=O)c1ccc(-c2ccccc2)[nH]1 (centres undefined)	-6%	-35	i	?	-13%
COC(=O)c1cc(C(=O)N2CCc3ccccc32)cc([N+](=O)[O-])c1	15%	41	0%	-1%	5%
CCN(CC(=O)Nc1c(Cl)cccc1Cl)C(=O)C1CCN(c2ncnc3sc(C)c(C)c23)CC1	4%	-28	-24%	?	·
CCC(=O)N1CCc2cc(Br)cc(S(=O)(=O)N3CCN(c4cccc(Cl)c4)CC3)c21	2%	8	·	·	·
Cc1cc(C(=O)CN2C(=O)NC(C)(c3ccccc3)C2=O)c(C)n1CC1CCCO1 (centres undefined)	-9%	·	143%	-7%	-2%
Cc1cc(C(=O)CN2CC(C)OC(C)C2)c(C)n1-c1ccccc1 (centres undefined)	45µM*	42	-8%	-18%	-8%
C[C@H](CO)N1C[C@H](C)[C@H](CN(C)S(=O)(=O)c2ccc(Cl)cc2)OCc2ccccc2-c2c(n(C)c3ccccc23)C1=O	·	-68*	·	·	·
CCCCNc1nc(C)nc2c1nc(-c1ccccc1)n2C(C)CCCN(CC)CC (centres undefined)	·	·	·	·	2%
Cc1ccc(-c2ccc(C(=O)O)[nH]2)cc1	-3%	46	6.6µM*	30%	19%
O=C(NC1=NCCS1)c1ccc(Cl)c(S(=O)(=O)N2CCc3ccccc32)c1	8%	-27	?	?	-7%
CC1=C/C(=C(/c2cc(C)c(O)c(Br)c2)c2ccccc2S(=O)(=O)O)C=C(Br)C1=O	45µM*	-1	-6%	?	-22%
CCOC(=O)C1(CCOc2ccccc2)CCN(Cc2cc(OC)c(O)c(OC)c2)CC1	40µM*	-25	-28%	?	?
CC1(C(=O)N/N=C/c2ccc([N+](=O)[O-])o2)CC1(Br)Br (centres undefined)	?	-60*	10µM*	?	-3%
Nc1ncnc2nc(-c3ccc(N4CCOCC4)nc3)cc(-c3cccc(Br)c3)c12	·	·	·	·	-16%
C=CCC(O)[C@H](Cc1cnc2ccccc2c1)[C@H](/C=C/CCCC)c1ccccc1 (some centres undefined)	·	·	·	·	-4%
CCn1c(=O)c([N+](=O)[O-])c(NCCc2ccc(OC)c(OC)c2)c2ccccc21	7%	-72*	21%	?	1%
N#Cc1ccccc1NC(=O)COC(=O)CSc1nc2ccccc2o1	4%	74	1µM*	26%	3%
Cc1cc(C)c2sc(N(CCCN(C)C)C(=O)c3ccc(S(=O)(=O)N4CCCc5ccccc54)cc3)nc2c1	5%	-61*	?	9.3µM*	·
COc1cc2ccccc2cc1C(=O)N1CCN(c2ccccn2)CC1	-4%	-63*	11%	8%	6%
CN=C1C([N+](=O)[O-])=CC=C2C1=NC1(CCCCC1)N2O	?	-6	49%	8%	5µM*
COCCCNC(=O)c1sc2ncnc(N3CCc4ccccc4C3)c2c1C	-2%	-11	6.6µM*	?	-21%
